# Assay results published in PubChem BioAssay (NCI).
# This is part of a sample that, as a whole, favours compounds with a hit. Of some 79,000 tested, about 15% had one in any assay. Active and inactive are the calls of the source. Rule as the data show it: active = growth inhibition above about 70%; inactive = the rest.
# Experiment: NCI Yeast Anticancer Drug Screen. Data for the bub3 strain (AID 167)
# Settings: S. cerevisiae bub3 mutant strain, at 50.0 µM, hits give high values
# In short: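 In this screen, a yeast mutant lacking normal mitotic checkpoint function is challenged with compound. Relative growth versus vehicle gives the inhibition value.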
row,Structure (SMILES),growth inhibition
1,Cc1ccc(/C=C2\CCCC(CN3CCCCC3)C2=O)cc1 (stereo not drawn),89.3% (active)
2,Oc1ccc(CCCCCc2ccc(O)cc2)cc1,99.6% (active)
3,COC(=O)c1ccccc1CC(Cc1ccc2c(c1)CCC2)C(=O)OC (stereo not drawn),12.3% (inactive)
4,CN=C1NS(=O)(=O)c2ccccc21,-0.85% (inactive)
5,CCCCC/C(=C/C=C/c1ccc(Cl)cc1)CN(C)C,99.8% (active)
6,O=S(=O)(O)c1ccc2c(c1)C1C(C3C2C2(Cl)C(Cl)=C(Cl)C3(Cl)C2(Cl)Cl)C2(Cl)C(Cl)=C(Cl)C1(Cl)C2(Cl)Cl (stereo not drawn),88.6% (active)
7,Cc1ccc(S(=O)(=O)N/N=C/c2oc(-c3cccc([N+](=O)[O-])c3)c(-c3cccc([N+](=O)[O-])c3)c2[N+](=O)[O-])cc1,87.9% (active)
8,CCN(CC)C(C)(C)C(=O)/C=C/c1ccc(Cl)cc1,54.5% (inactive)
9,Fc1ccc(NC(=S)SCc2ccc(Cl)c(Cl)c2)c(F)c1,99% (active)
10,CC[C@@]1(OP(=O)(O)O)C(=O)OCc2c1cc1n(c2=O)Cc2cc3ccccc3nc2-1,77.2% (active)
11,CC(C)C1=CC2=CCC3C(C)(C(=O)O)CCCC3(C)C2CC1 (stereo not drawn) (tested in a mixture with another compound),89.5% (active)
12,C=CCSc1nc2ccccc2c(=O)n1Cc1ccco1,19.4% (inactive)
13,COC(=O)c1c(C)cccc1C1CN=NC12Cc1ccc(C)c(C)c1C2=O (stereo not drawn),78.7% (active)
14,CC(=O)N=C1N(/C=C2\C(=O)Oc3ccccc3C2=O)C(=O)/C(=C/c2cccc(Cl)c2Cl)N1C,-37.5% (inactive)
15,O=C1NC(CSSCC2NC(=O)N(c3ccccc3)C2=O)C(=O)N1c1ccccc1 (stereo not drawn),55.5% (inactive)
16,CCCCCCCCCCCCOP(=O)(N1CC1(C)C)N1CC1(C)C (stereo not drawn),87.3% (active)
17,Cc1cccc(/C=N/NC(=S)Nc2ccc(Cl)cc2)n1,87.2% (active)
18,CN1CCCCC1c1cc2c3ccccc3ccn2c1-c1ccccc1 (stereo not drawn),98.4% (active)
19,CN(Cc1ccccc1)CC(O)c1cc(-c2ccc(Cl)cc2)nc2ccccc12 (stereo not drawn),98% (active)
20,OC1CCN(c2c3ccccc3nc3ccccc23)CC1,5.55% (inactive)

row,Structure (SMILES),growth inhibition
1,CCC1=C(c2ccc(OC(C)=O)cc2)Cc2cc(OC(C)=O)ccc21,26% (inactive)
2,Cc1cccc(C)c1NC(=O)CSC(N)=O,75.5% (active)
3,c1ccc([B-](c2ccccc2)(c2ccccc2)c2ccccc2)cc1,93.3% (active)
4,[Fe+2].c1cc[cH-]c1.c1ccc(-c2ccc[cH-]2)cc1,74.7% (active)
5,O=C(CC1(O)CCCCC1)OC1CCCC1,-58.9% (inactive)
6,OC1(c2ccccc2)c2ccccc2Sc2ccccc21,99.3% (active)
7,CC(CN(C)C)C(=O)/C=C/c1ccc(C(C)C)cc1 (stereo not drawn),69% (inactive)
8,CSc1cccc(N2C(=O)C=CC2=O)c1,92.7% (active)
9,O=c1c2ccccc2nc(-c2ccccc2)n1NC(=S)Nc1ccc(Cl)cc1[N+](=O)[O-],71.4% (active)
10,COc1ccc(OC(C)=O)c2c1CCC=CC2=O,65.3% (inactive)
11,CC(=O)Nc1ccc2c(c1)Cc1cccc(F)c1-2,61.9% (inactive)
12,CCC(c1ccc(O)cc1)C(O)(CC)c1ccc(O)cc1 (stereo not drawn),58.6% (inactive)
13,Cn1c(-c2ccccc2)c(CCNC(=O)C2CCC2)c2ccccc21,79.2% (active)
14,FC(F)(F)c1ccccc1NC(=S)SCc1ccco1,81.3% (active)
15,O=[N+]([O-])C1=Cc2cc(Cl)ccc2OC1c1cccc2ccccc12 (stereo not drawn),85.5% (active)
16,NC(=O)c1c(Cl)nc2n1CCS2,-4.2% (inactive)
17,CCCCCC(C)C1=NC(C)(C)CC(C)O1 (stereo not drawn),-3.2% (inactive)
18,CCCCCCCCCCCCCCCCN(C)c1ccc(S(=O)(=O)O)cc1[N+](=O)[O-],88.3% (active)
19,O=C(c1cccnc1)N(C1CCCCC1)C1CCCCC1,0.35% (inactive)

# Experiment: NCI Yeast Anticancer Drug Screen. Data for the mlh1 rad18 strain (AID 175)
# Settings: S. cerevisiae mlh1 rad18 strain growth inhibition; at 5.0 µM (retest, dose inferred, filed as 0.5); hits give high values
# In short: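 Growth inhibition of the yeast strain was measured after compound exposure and expressed relative to vehicle-treated controls. The strain carries defined defects in DNA damage repair.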
row,Structure (SMILES),growth inhibition
1,Cc1ccc(/C=C2\CCCC(CN3CCCCC3)C2=O)cc1 (stereo not drawn),32% (inactive)
2,Oc1ccc(CCCCCc2ccc(O)cc2)cc1,7% (inactive)
3,COC(=O)c1ccccc1CC(Cc1ccc2c(c1)CCC2)C(=O)OC (stereo not drawn),16% (inactive)
4,CN=C1NS(=O)(=O)c2ccccc21,0% (inactive)
5,CCCCC/C(=C/C=C/c1ccc(Cl)cc1)CN(C)C,7% (inactive)
6,O=S(=O)(O)c1ccc2c(c1)C1C(C3C2C2(Cl)C(Cl)=C(Cl)C3(Cl)C2(Cl)Cl)C2(Cl)C(Cl)=C(Cl)C1(Cl)C2(Cl)Cl (stereo not drawn),23% (inactive)
7,Cc1ccc(S(=O)(=O)N/N=C/c2oc(-c3cccc([N+](=O)[O-])c3)c(-c3cccc([N+](=O)[O-])c3)c2[N+](=O)[O-])cc1,57% (inactive)
8,CCN(CC)C(C)(C)C(=O)/C=C/c1ccc(Cl)cc1,46% (inactive)
9,Fc1ccc(NC(=S)SCc2ccc(Cl)c(Cl)c2)c(F)c1,9% (inactive)
10,CC[C@@]1(OP(=O)(O)O)C(=O)OCc2c1cc1n(c2=O)Cc2cc3ccccc3nc2-1,49% (inactive)
11,CC(C)C1=CC2=CCC3C(C)(C(=O)O)CCCC3(C)C2CC1 (stereo not drawn) (tested in a mixture with another compound),-3% (inactive)
12,C=CCSc1nc2ccccc2c(=O)n1Cc1ccco1,43% (inactive)
13,COC(=O)c1c(C)cccc1C1CN=NC12Cc1ccc(C)c(C)c1C2=O (stereo not drawn),-1% (inactive)
14,CC(=O)N=C1N(/C=C2\C(=O)Oc3ccccc3C2=O)C(=O)/C(=C/c2cccc(Cl)c2Cl)N1C,13% (inactive)
15,O=C1NC(CSSCC2NC(=O)N(c3ccccc3)C2=O)C(=O)N1c1ccccc1 (stereo not drawn),8% (inactive)
16,CCCCCCCCCCCCOP(=O)(N1CC1(C)C)N1CC1(C)C (stereo not drawn),4% (inactive)
17,Cc1cccc(/C=N/NC(=S)Nc2ccc(Cl)cc2)n1,35% (inactive)
18,CN1CCCCC1c1cc2c3ccccc3ccn2c1-c1ccccc1 (stereo not drawn),69% (inactive)
19,CN(Cc1ccccc1)CC(O)c1cc(-c2ccc(Cl)cc2)nc2ccccc12 (stereo not drawn),10% (inactive)
20,OC1CCN(c2c3ccccc3nc3ccccc23)CC1,8% (inactive)

row,Structure (SMILES),growth inhibition
1,CCC1=C(c2ccc(OC(C)=O)cc2)Cc2cc(OC(C)=O)ccc21,-13% (inactive)
2,Cc1cccc(C)c1NC(=O)CSC(N)=O,7% (inactive)
3,c1ccc([B-](c2ccccc2)(c2ccccc2)c2ccccc2)cc1,1% (inactive)
4,[Fe+2].c1cc[cH-]c1.c1ccc(-c2ccc[cH-]2)cc1,1% (inactive)
5,O=C(CC1(O)CCCCC1)OC1CCCC1,7% (inactive)
6,OC1(c2ccccc2)c2ccccc2Sc2ccccc21,7% (inactive)
7,CC(CN(C)C)C(=O)/C=C/c1ccc(C(C)C)cc1 (stereo not drawn),-1% (inactive)
8,CSc1cccc(N2C(=O)C=CC2=O)c1,34% (inactive)
9,O=c1c2ccccc2nc(-c2ccccc2)n1NC(=S)Nc1ccc(Cl)cc1[N+](=O)[O-],2% (inactive)
10,COc1ccc(OC(C)=O)c2c1CCC=CC2=O,14% (inactive)
11,CC(=O)Nc1ccc2c(c1)Cc1cccc(F)c1-2,-2% (inactive)
12,CCC(c1ccc(O)cc1)C(O)(CC)c1ccc(O)cc1 (stereo not drawn),-26% (inactive)
13,Cn1c(-c2ccccc2)c(CCNC(=O)C2CCC2)c2ccccc21,18% (inactive)
14,FC(F)(F)c1ccccc1NC(=S)SCc1ccco1,-2% (inactive)
15,O=[N+]([O-])C1=Cc2cc(Cl)ccc2OC1c1cccc2ccccc12 (stereo not drawn),98% (active)
16,NC(=O)c1c(Cl)nc2n1CCS2,4% (inactive)
17,CCCCCC(C)C1=NC(C)(C)CC(C)O1 (stereo not drawn),-139% (inactive)
18,CCCCCCCCCCCCCCCCN(C)c1ccc(S(=O)(=O)O)cc1[N+](=O)[O-],59% (inactive)
19,O=C(c1cccnc1)N(C1CCCCC1)C1CCCCC1,-10% (inactive)
